From PubChem BioAssay (NCI)
Where “and” joins values, the source holds several entries; their conditions need not be identical. Identical values can stand only once. This is part of a sample that, as a whole, favours compounds with a hit. Of some 83,000 tested, about 20% had one in any assay.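 Negative percent growth values reflect cell death: -40 means 40% of the cells present at the start died, and -100 means all died.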 Calls of active or inactive are those of the source.

system: RPMI-8226 leukemia; assay: NCI-60 one-dose screen, 48 h (100 = growth as untreated, 0 = no growth, -100 = all killed); settings: 10 µM
Experimental: Growth inhibition of the RPMI-8226 human tumor cell line is measured as a screen for anti-cancer activity. Cells are grown in 96 well plates and exposed to the test compound for 48 hours. Compounds are tested at a single concentration, which is 10^-5 M for most compounds. The reported endpoint is percent growth (GI% or GIPRCNT), where numbers from 0 - 100% represent growth inhibition, and numbers from -100% - 0 represent cell death. For example, a value of 40 represents 60% growth inhibition. A value of 0 means no net growth occurred over the course of the experiment. A value of -40 indicates 40% of cells at the beginning of the experiment died by the end of the experiment. A value of -100 means all cells are dead at the end of the experiment.
NCI-60 Human Tumor Cell Lines Screen was performed using the standard one-dose NCI protocol, which is described in more detail at https://dtp.cancer.gov/discovery_development/nci-60/default.htm.
Compounds with GIPRCNT values below 10 were considered active. Activity score was based on GIPRCNT using the following formula: […]
Score is 0 for GIPRCNT values of 100 or above, 50 for GIPRCNT values of 0, and 100 for GIPRCNT values of -100.

| Compound | growth |
| --- | --- |
| O=C(/C=C/c1cccc(Oc2ccc(Cl)cc2)c1)c1ccccc1 | 0.961% (active) |

same assay, conditions: 10 µM unless noted

| Compound | growth |
| --- | --- |
| CN(C)CCCn1c2nc(=O)[nH]c(=O)c-2nc2cc(Cl)c(Cl)cc21 | 73.6% (inactive) |
| O=C([C@H]1C[C@H]1c1ccc(S(F)(F)(F)(F)F)cc1)N1CCN(c2cc(Cl)ccc2C(F)(F)F)CC1 | 75.8% (inactive) |
| COc1ccc(-c2nc(Cl)c3c(C)nn(-c4ccc(F)cc4)c3n2)cc1 | 102% (inactive) |
| OCCN1CCN(CC/C=C2\c3ccccc3Sc3ccc(Cl)cc32)CC1 | -35.8% (active) and -38.4% (active) |
| Cc1ccc(S(=O)(=O)OC[C@@]2(C)CC[C@]3(C)CC[C@]4(C)C(=CC[C@@H]5[C@@]6(C)CCCNC(C)(C)[C@@H]6CC[C@]54C)[C@@H]3C2)cc1 | -57.8% (active) |
| CCCNNC(=O)/C=C/c1ccc(CNCCc2c(C)[nH]c3ccccc23)cc1 | 16.3% [2.5 µM] (inactive) |
| Nc1nc2ccccc2c2c(=O)c3ccc(Cl)cc3sc12 | 95.7% (inactive) |
| C=C1C(=O)O[C@H]2[C@H]1CC/C(COC(=O)NCc1ccc(Cn3c(=O)sn(CCCI)c3=O)cc1)=C\CC[C@@]1(C)O[C@@H]21 | -6.45% (active) |
| O=C1/C(=C/c2cn(-c3ccccc3)nc2-c2ccccc2)SC(=S)N1c1ccc(Cl)cc1 | 78.8% (inactive) |
| CCOC(=O)CCCn1c(-c2ccccc2)cc(-c2ccccc2)c(C#N)c1=O | 87.2% (inactive) |
| Cc1cnc(C(=O)NNc2nc3sc4c(c3c(=O)[nH]2)C(C)CCC4)cn1 (stereo not given) | 29.3% (inactive) |
| O=S(=O)(O)c1ccc(N=Nc2ccc(N=Nc3cccc4ccccc34)c(S(=O)(=O)O)c2)cc1 | 108% (inactive) |
| N=C(N)c1ccc(-c2ccc(-c3ccc(F)cc3)s2)nc1 | 5.51% (active) |
| Cc1ccc(-c2nc3nc(-c4ccccc4)nc(N4CCN(S(=O)(=O)c5ccccc5)CC4)c3o2)cc1 | 105% (inactive) |
| CC(=O)c1nn(-c2ccccc2)/c(=N/N=Cc2cn(-c3ccccc3)nc2-c2cc3ccccc3oc2=O)s1 | 102% (inactive) |
| COCCn1cc(-c2csc(-c3cn(C)c4ccc(F)cc34)n2)c2cccnc21 | 67.7% (inactive) |
| COc1ccc(-c2ccc(-c3ccc(C(=N)N)cn3)s2)cc1Cl | -41.6% (active) |
| CN1Cn2c(ccc2C(F)(F)F)C(=O)CS1(=O)=O | 109% (inactive) |
| O=C(Nc1ccc(Cl)c(Cl)c1)Nc1ccc(Cl)c(Cl)c1 | -36.5% (active) and 10.6% (inactive) |

| Compound | growth |
| --- | --- |
| O=C(O)c1ccccc1Cc1ccc(F)c2ccccc12 | 110% (inactive) and 96.2% (inactive) |
| Fc1ccc(NC(c2ccc(F)cc2)C2CCN(CCCCc3ccccc3)CC2)cc1 (stereo not given) | -17.6% (active) |
| CC(Sc1ccccc1)C(=O)O (stereo not given) | 117% (inactive) |
| COc1ccc(-c2cc(-c3cccc(Cl)c3)c(C#N)c(=O)[nH]2)c(OC)c1 | 68.3% (inactive) |
| C=C1CC[C@@H]2[C@](C)(COC(C)=O)[C@H](OC(C)=O)CC[C@@]2(C)[C@@H]1CC(Nc1ccc(S(=O)(=O)Nc2nccs2)cc1)C1=CCOC1=O (stereo not given in full) | -13.3% (active) |
| Cc1ccc(-c2nc(C#N)c(S(=O)(=O)N(C)C)o2)cc1 | 84.3% (inactive) |
| O=C(Nc1ncc(Cc2cccc(C(F)(F)F)c2)s1)c1ccc(-n2cnnn2)cc1 | 51.5% (inactive) |
| CCCn1nc(C(=O)N2CCCCC2)c2c1CCC(N1CCC(c3ccncc3)CC1)C2 (stereo not given) | 105% (inactive) |
| COc1cc(/C=C(/c2ccccc2)[N+](=O)[O-])c(OC)c2c1OCO2 | -19.7% (active) |
| [Cu+].[NH-][C@H]1C[N-]C(=O)[C@H]([C@H]2CCN=C(N)N2)[N-]C(=O)/C(=C\NC(N)=O)[N-]C(=O)[C@H](CNC(=O)C[C@@H](N)CCCN)[N-]C(=O)[C@H](CO)[N-]C1=O | 103% (inactive) |
| CN(C)CCN1C(=O)c2c(c3c4ccccc4n4c3c3c2c2ccccc2n3C2CC(O)C(O)C4(C)O2)C1=O (stereo not given) | 18.5% (inactive) |
| ON=C1CCCCCCCC1 | 103% (inactive) and 102% (inactive) |
| COC(=O)[C@H]1Cc2c([nH]c3ccccc23)[C@@H](c2cccs2)N1 | 103% (inactive) |
| Nc1ncnc2c1C(c1ccc([N+](=O)[O-])cc1)c1sc3c(F)cccc3c1O2 (stereo not given) | 103% (inactive) |
| COc1ccc(-c2cc3cnc4ccccc4c3oc2=O)cc1 | 102% (inactive) |
| Cc1nnc(NS(=O)(=O)c2ccc(N=Nc3ccc(N)nc3N)cc2)s1 | 105% (inactive) |
| O=C1C=C(Nc2ccccc2)c2ncccc2C1=O | -40.7% (active) |
| COC(=O)c1[nH]nc(OC)c1C1(C(C#N)c2nc3ccccc3s2)CCCc2ccccc21 (stereo not given) | 94.7% (inactive) |
| CCOC(=O)N(O)c1ccc(/C=C/c2ccccc2)cc1 | 62.2% (inactive) and 49.3% (inactive) |

same assay, conditions: 100 µM

| Compound | growth |
| --- | --- |
| O=C(/C=C/c1cccc(Oc2ccc(Cl)cc2)c1)c1ccccc1 | -30.3% (active) |
